Lassa entry inh = qHTS for Inhibitors of binding or entry into cells for Lassa Virus | Lassa virus pseudotype entry inhibition, cell reporter | Potency, µM (series often up to 37.9 µM), for the others: top-dose activity change, negative = inhibition, actives largely listed as inhibitors | 300,000 tested, 1.2% active | AID 540256, 2011; calls by dose curve; tested in HEK293 cells; also: potency is read from the fitted curve at half-maximal effect; % is scaled to controls: 0 for no effect and ±100 for the full control effect; nearly all actives have a fitted effect of over 50% in size
Marburg entry inh = qHTS for inhibitors of binding or entry into cells for Marburg Virus. Potency, µM (top dose mostly 37.8 µM), for inactives: at the top dose activity change, negative = inhibition, most hits filed as inhibitors. 300,000 tested, 1.8% active. Marburg virus pseudotyped entry inhibition, cell reporter. AID 540276, 2011; calls by dose curve; tested in HEK293 cells; also: potency is read from the fitted curve at half-maximal effect; % is scaled to controls: 0 for no effect and ±100 for the full control effect
Shiga toxin inh = A qHTS for Small Molecule Inhibitors of Shiga Toxin. inhibition, % at 38.7 µM. 290,000 tested, 9.2% active. Vero cells, Shiga toxin protein synthesis inhibition reporter; in the data active = inhibition mostly above about 28%, no sharp cut-off; inactive = mostly below about 43%; also: 0% is about no effect
Cycloheximide cs = Cycloheximide Counterscreen for Small Molecule Inhibitors of Shiga Toxin; cell reporter, cycloheximide protein synthesis inhibition counterscreen; max response, %; 300,000 tested, 12% active; in the data active = max response mostly above about 13%, no sharp cut-off; inactive = mostly below about 14%; also: read at 38.3 µM for the half of the compounds with a filed dose; 0% is about no effect
Active calls of the source: *; [ ] = another dose, or the depositor's remark. Compounds with a hit are over-represented: about 12% of the library has one in this group of screens.

Screening COc1ccc(N2CCC(CNC(=O)Nc3ccc(Cl)cc3)C2)cc1 (centres undefined) returned Shiga toxin inh 23 and Cycloheximide cs 14*.
COc1ccc(N2CCN(S(=O)(=O)c3ccc(-c4cnc(C5CC5)o4)cc3)CC2)cc1 was read as Lassa entry inh inconclusive, Shiga toxin inh -3 and Cycloheximide cs 0.
`NNC(=O)c1cc(NS(=O)(=O)c2cccs2)cc(NS(=O)(=O)c2cccs2)c1` gave Lassa entry inh inconclusive and Marburg entry inh -6%.
`CCOc1ccccc1NC(=O)N1CCCc2ccccc21` gave Lassa entry inh 1%[46.1 µM], Marburg entry inh 14%[46.1 µM], Shiga toxin inh 33 and Cycloheximide cs 12.
Cc1cc(C)cc(NC(=O)CSc2ccc(-c3cccs3)nn2)c1 was read as Lassa entry inh inconclusive, Marburg entry inh 7.1µM*, Shiga toxin inh -6 and Cycloheximide cs -2.
`CCOC(=O)C1CCCN(S(=O)(=O)CCNC(=O)c2ccc(F)cc2)C1` (centres undefined) gave Lassa entry inh -1% and Marburg entry inh 3%[46.1 µM].
`C/C(=N/NC(=O)c1ccoc1C)c1cccc(NC(=O)C(F)(F)F)c1` gave Lassa entry inh inconclusive, Marburg entry inh inconclusive, Shiga toxin inh 104* and Cycloheximide cs 59*.
`COc1cc(/C=C(\C#N)C(=O)Nc2ccccc2)ccc1OCCN1CCOCC1` gave Lassa entry inh 4%, Marburg entry inh 3%, Shiga toxin inh 45* and Cycloheximide cs 27*.
`O=C(N/N=C/C1CC=CCC1)c1cc(Br)ccc1O` (centres undefined) gave Lassa entry inh 10%, Marburg entry inh inconclusive, Shiga toxin inh 9 and Cycloheximide cs 31*.
C#Cc1ccccc1C[C@]1(C(=O)OC)C=C[C@H](C)[C@@H](c2ccccc2Br)N1C(=O)C(F)(F)F was read as Marburg entry inh 7%[14.2 µM].
`Cn1cc2cc([N+](=O)[O-])ccc2n1` gave Lassa entry inh -3%, Marburg entry inh 13%[46.1 µM], Shiga toxin inh 13 and Cycloheximide cs 9.
For CS(=O)(=O)c1ccc(C(=O)OCc2nnc(-c3ccccc3)o2)cc1[N+](=O)[O-] the results were Lassa entry inh inconclusive, Marburg entry inh 3.2µM*, Shiga toxin inh 21 and Cycloheximide cs 25*.
`CC(=O)c1ccc(NC(=O)C(C)NCc2ccccc2Cl)cc1` (centres undefined) gave Lassa entry inh 3%[46.1 µM], Marburg entry inh -1%[46.1 µM], Shiga toxin inh 23 and Cycloheximide cs 24*.
`O=c1cc(CSc2ccc([N+](=O)[O-])cc2)nc2sccn12` gave Lassa entry inh 11%, Marburg entry inh 2%[46.1 µM], Shiga toxin inh 68* and Cycloheximide cs 20.
`Clc1ccc(COn2c(-c3ccccc3)nc3ccccc32)cc1` gave Lassa entry inh inconclusive, Marburg entry inh -13%, Shiga toxin inh 22 and Cycloheximide cs 1.
`Oc1c(CN2CCOCC2)cc(COCc2ccccc2)c2cccnc12` gave Lassa entry inh inconclusive, Marburg entry inh inconclusive, Shiga toxin inh 26 and Cycloheximide cs 28*.
Screening CCCCOC(=O)c1ccc(OC(=O)N2CCOCC2)cc1 returned Shiga toxin inh 33 and Cycloheximide cs 29*.
`COc1ccccc1/C=N/OCc1cc(C(C)=O)ccc1OC` gave Lassa entry inh 9%, Marburg entry inh inconclusive, Shiga toxin inh -1 and Cycloheximide cs 7.
COCCn1c(=NC(=O)/C=C/c2ccccc2)sc2cc(NC(C)=O)ccc21 was read as Lassa entry inh 1%, Marburg entry inh inconclusive, Shiga toxin inh -8 and Cycloheximide cs -2.
For Cc1nnc(SCC(=O)c2cc(C)n(C3CC3)c2C)s1 the results were Lassa entry inh inconclusive, Marburg entry inh inconclusive, Shiga toxin inh 69* and Cycloheximide cs 81*.
Cc1csc(N/N=C/c2ccccc2F)n1 was read as Lassa entry inh inconclusive, Marburg entry inh inconclusive, Shiga toxin inh 56* and Cycloheximide cs 38*.
For O=C(CSCc1c(Cl)cccc1Cl)Nc1nccs1 the results were Lassa entry inh 9%, Marburg entry inh 9%, Shiga toxin inh 109* and Cycloheximide cs 42.
Screening CC(Sc1ccc(Cl)cc1)C(=O)Nc1ccc(S(=O)(=O)N2CCOCC2)cc1 (centres undefined) returned Lassa entry inh -10%, Marburg entry inh -11%, Shiga toxin inh -16 and Cycloheximide cs 10.
For O=C(Nc1sc2c(c1C(=O)O)CCCCC2)c1ccccc1 the results were Lassa entry inh inconclusive, Marburg entry inh 7.1µM*, Shiga toxin inh 104* and Cycloheximide cs 42*.
Screening COc1ccccc1CNC(=O)COC(=O)Cn1cnc2ccccc21 returned Shiga toxin inh 8 and Cycloheximide cs -5.
O=C(NC(=S)Nn1cnnc1)c1ccccc1Cl was read as Lassa entry inh 30%[46.1 µM], Marburg entry inh 3%[46.1 µM], Shiga toxin inh 13 and Cycloheximide cs 1.
`COc1ccccc1N=NC1=C(O)CC(C)(C)CC1=O` gave Lassa entry inh 13%, Marburg entry inh inconclusive, Shiga toxin inh active and Cycloheximide cs 23*.
Screening Cc1ccc(SCc2cc(=O)n3ccsc3n2)c(C)c1 returned Shiga toxin inh 47 and Cycloheximide cs 21*.
For COCCCNC(=O)Cn1nnc(-c2ccc(NC(=O)c3ccccc3F)cc2)n1 the results were Lassa entry inh -3%, Marburg entry inh 17%, Shiga toxin inh 48* and Cycloheximide cs 26*.
Screening O=C(Nc1ccc(Cl)c(Cl)c1)N1CCOCC1 returned Lassa entry inh inconclusive, Marburg entry inh 28%, Shiga toxin inh 37* and Cycloheximide cs 15.
For COc1ccccc1CC(=O)Nc1ccc(-c2noc(COc3cccc(C)c3C)n2)cc1 the results were Marburg entry inh -2%, Shiga toxin inh -6 and Cycloheximide cs -3.
For CSc1nc2nc(C)c(CCC(=O)OCC(=O)Nc3ccc(F)cc3)c(C)n2n1 the results were Lassa entry inh 0%[46.1 µM] and Marburg entry inh 9%.
O=C(NNc1ccc([N+](=O)[O-])cc1)c1ccccc1Cl was read as Shiga toxin inh 5 and Cycloheximide cs 6.
`Cc1cc(NC(=O)c2ccc3c(c2)OCO3)ccc1NC(=O)c1ccco1` gave Lassa entry inh -4%, Marburg entry inh 8%, Shiga toxin inh 48 and Cycloheximide cs 14*.
Screening CCCn1nnnc1NC(=O)c1ccc2ccccc2c1 returned Lassa entry inh -19%, Marburg entry inh -38%, Shiga toxin inh -5 and Cycloheximide cs 6.
Screening O=C1C[C@H](c2ccccc2)n2nc(N3C(=O)c4ccccc4C3=O)nc2N1 returned Marburg entry inh 3%.
For COc1ccc(-c2nc3ncccn3c2Br)cc1 the results were Shiga toxin inh 73* and Cycloheximide cs 28*.
`Cc1ccc(C(=S)NCS(=O)(=O)c2ccc(C)cc2)cc1` gave Lassa entry inh -2%, Marburg entry inh inconclusive, Shiga toxin inh 75 and Cycloheximide cs 19*.
Screening COc1cc(/C=N/Nc2nc(C)cc(C)n2)ccc1OC(=O)c1ccco1 returned Lassa entry inh inconclusive, Marburg entry inh 7%, Shiga toxin inh -7 and Cycloheximide cs 8.
Screening COc1ccc(CC2=C(O)c3ccccc3C(=O)C2=O)cc1 returned Lassa entry inh -10%[46.1 µM], Marburg entry inh inconclusive, Shiga toxin inh -15 and Cycloheximide cs -4.
`O=C(O)/C(=C/c1ccco1)NC(=O)c1ccc(Br)o1` gave Lassa entry inh -3%, Marburg entry inh inconclusive, Shiga toxin inh -59 and Cycloheximide cs -3.
Screening CCc1ccc(S(=O)(=O)Nc2cc(SCC(=O)O)c(O)c3ccccc23)cc1 returned Lassa entry inh inconclusive, Marburg entry inh inconclusive, Shiga toxin inh 30* and Cycloheximide cs 9.
